# Experimental data as given in the supplement of paper PMC6555819.
# Legend:
# Test in all cases: PBM binding z-score (relative to random genomic background probes); higher = stronger binding; sequences stand for … in GC…GCGATTGACAGCGTAGAATGAAGG
# [1] = system: FXR:RXRa (NR concentration 270 nM, RXRa partner concentration 90 nM)
# Procedure, shortened: (§1)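 Antibodies against each partner of ligand-free nuclear receptor dimers (one per run) detected binding on custom Agilent 4×180K protein-binding microarrays after 1 h incubation. The double-stranded probes had 34-nt variable regions carrying direct-repeat seeds, single-nucleotide variants, half-site ablations and random human genomic background sequences. Binding z-scores, from regression-normalized fluorescence, use the random background probes as reference.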
# [2] = system: LXRa:RXRa (NR concentration 270 nM, RXRa partner concentration 90 nM)
# Procedure, shortened: as §1
# [3] = system: LXRa homodimer (NR concentration 270 nM)
# Procedure, shortened: as §1
# [4] = system: LXRb:RXRa (NR concentration 270 nM, RXRa partner concentration 90 nM)
# Procedure, shortened: as §1
# [5] = system: LXRb homodimer (NR concentration 270 nM)
# Procedure, shortened: as §1
# [6] = system: PPARa:RXRa (NR concentration 270 nM, RXRa partner concentration 90 nM)
# Procedure, shortened: as §1
# [7] = system: PPARg:RXRa (NR concentration 180 nM, RXRa partner concentration 90 nM)
# Procedure, shortened: as §1
# [8] = system: PPARg:RXRa 270nM:90nM, anti-RXR (NR concentration 270 nM, RXRa partner concentration 90 nM)
# Procedure, shortened: as §1
# [9] = system: PPARg:RXRa 30nM:10nM, anti-RXR (NR concentration 30 nM, RXRa partner concentration 10 nM)
# Procedure, shortened: as §1
# [10] = system: PPARg:RXRa 90nM:30nM, anti-RXR (NR concentration 90 nM, RXRa partner concentration 30 nM)
# Procedure, shortened: as §1
# [11] = system: PPARg:RXRa DBDmut IVT, anti-RXR (DBD mutation: RXRa K156A/R161A, NR concentration 270 nM, RXRa partner concentration 90 nM)
# Procedure, shortened: as §1
# [12] = system: PPARg:RXRa IVT, anti-PPARg (NR concentration 270 nM, RXRa partner concentration 90 nM)
# Procedure, shortened: as §1
# [13] = system: PPARg DBDmut:RXRa IVT, anti-PPARg (DBD mutation: PPARg1 K132A/R137A, NR concentration 270 nM, RXRa partner concentration 90 nM)
# Procedure, shortened: as §1
# [14] = system: PPARg DBDmut IVT, anti-PPARg (DBD mutation: PPARg1 K132A/R137A, NR concentration 270 nM)
# Procedure, shortened: as §1
# [15] = system: PPARg homodimer (NR concentration 180 nM)
# Procedure, shortened: as §1
# [16] = system: PXR:RXRa (NR concentration 270 nM, RXRa partner concentration 90 nM)
# Procedure, shortened: as §1
# [17] = system: PXR homodimer (NR concentration 270 nM)
# Procedure, shortened: as §1
# [18] = system: RARa:RXR (NR concentration 270 nM, RXRa partner concentration 90 nM)
# Procedure, shortened: as §1
# [19] = system: RARa homodimer (NR concentration 270 nM)
# Procedure, shortened: as §1
# [20] = system: RARb:RXRa (NR concentration 270 nM, RXRa partner concentration 90 nM)
# Procedure, shortened: as §1
Sequence,PBM binding z-score [1],PBM binding z-score [2],PBM binding z-score [3],PBM binding z-score [4],PBM binding z-score [5],PBM binding z-score [6],PBM binding z-score [7],PBM binding z-score [8],PBM binding z-score [9],PBM binding z-score [10],PBM binding z-score [11],PBM binding z-score [12],PBM binding z-score [13],PBM binding z-score [14],PBM binding z-score [15],PBM binding z-score [16],PBM binding z-score [17],PBM binding z-score [18],PBM binding z-score [19],PBM binding z-score [20]
ATATGTAGGTTCAGGGTCATTCAGGTTGGTTCGC,4.82,4.56,2.81,4.44,1.46,5.2,7.3,7.14,6,7.46,3.41,4.69,1.38,1.25,3.72,5.44,5.1,5.15,2.39,3.41
CTACCAAGGTGAACTAGGTCGTTGATTACTATTC,1.2,1,0.238,1.61,-0.516,2.59,1.12,1.6,0.168,1.05,3.53,3.8,0.391,0.182,0.824,1.4,0.424,1.61,0.0789,1.97
CCTCGGAGGACAACAGGAGCTCAGAGCTGCCAGA,-0.156,-0.474,-0.523,-0.921,-0.933,-0.767,-0.107,-1,-0.714,-0.999,0.0652,-0.614,-1.06,-2.08,-0.744,-0.836,-0.522,-0.894,-0.387,0.83
GCTTGTAGATCAAGGTAAAGAAAGACTAAGCTAA,-0.136,-0.278,-0.768,-0.413,-0.986,-0.222,0.0186,0.28,-0.318,-0.167,0.905,0.644,-0.0923,0.000518,-0.791,-0.53,-0.448,0.178,-0.716,-0.161
GCTGCTAGGTCAAGTTGGTCAGCTAACGGGTACG,4.8,3.29,0.651,2.31,0.442,3.64,2.48,2.94,0.55,2.09,4.62,4.19,-0.715,-0.257,1.75,1.68,-0.361,2.19,0.462,4.38
GCTATTAGTTTAAAGGGCAACCGAATGATTCTCG,0.917,1.13,0.643,1.42,0.922,2.44,2.98,4.5,2.59,4.67,1.27,1.31,0.587,0.575,1.43,1.09,0.349,1.28,0.262,2.09
GCTGCTAGGTCAGGTTGGTGAGCTAACGGGTACG,1.04,0.598,-0.365,0.053,-0.485,1.22,0.336,0.876,-0.603,0.225,2.52,1.93,-0.822,-0.37,0.201,0.142,-0.5,0.873,-0.817,3.24
ATCTCTAGGTAAAGATAGTTCAGCGAATGCAAAT,0.212,4.41,0.481,0.836,0.431,0.777,0.334,0.42,0.395,0.368,2.37,1.47,0.72,1.31,0.488,0.995,0.643,0.739,1.34,0.964
ATCTCTAGGTACGACTCAGTTCAGTGAAGAACGC,0.373,0.42,0.735,0.686,1.15,0.0584,0.161,0.105,0.235,-0.098,0.59,0.456,0.443,1.02,0.793,1.4,1.82,0.363,1.28,0.504
TCAGACAGGTGAAGTTAACTCAGGTACGCAGTCG,0.865,0.967,0.0333,0.725,-0.0783,1.17,0.534,2.18,3.93,2.75,2.34,0.646,0.282,-0.426,0.226,0.543,0.31,0.876,0.495,1.03
TCTCGGAGGACACGAAAGGTCAAAGCTCGACATC,4.46,5.45,6.31,4.92,0.987,4.72,2.15,3.75,2.79,3.33,1.72,2.11,-0.166,-0.0155,3.27,5.39,1.21,5.48,1.41,4.55
TCTATTAATTGAAGGGCAACCGACGAGTCCGTTT,0.489,1,1.77,0.808,0.497,1.16,0.0188,1.99,3.93,2.74,2.49,0.956,0.163,1.02,1.56,0.915,1.96,0.829,1.43,1.45
GATACAGGGCCAGCTAGAGGCCAGAGTATGGAAA,-0.612,-0.872,-0.883,-1.08,-1.43,-0.738,0.208,-0.6,-0.543,-0.645,-0.745,-0.681,-0.858,-1.22,-0.793,-0.72,-0.244,-0.464,-0.203,0.56
AGAATGAGGTTATTGAGATCAGGGAATTGCGGTC,2.32,1.71,0.125,1.34,-0.146,2.79,1.67,2.07,0.258,1.31,3.5,2.93,0.606,0.563,0.709,1.57,0.864,1.84,0.342,1.63
